# Calls of active or inactive are those of the source. The call rests on the fitted dose curve.
# Test: Immunofluorescence assay for KAP-1 phosphorylation on Ser824 for Identifying a Potential Treatment of Ataxia-Telangiectasia: SAR for Probe
# Settings: F2112 A-T fibroblasts, pKAP-1 S824 immunofluorescence
# Source text: NIH Chemical Genomics Center [NCGC] NIH Molecular Libraries Probe Centers Network [MLPCN] MLPCN Grant: MH089030-01 Assay Submitter (PI): Wei Zheng and Yosef Shiloh Ataxia-telangiectasia (A-T) is a devastating and progressive disease for which, there is no cure. Although A-T is a multisystem disease, it is stereotyped characterized by its neurological symptoms such as truncal ataxia, due to cerebellar cortical degeneration of the Purkinje and granule cells. Other symptoms of A-T are telangiectasias (dilated blood vessels), primary immunodeficiency, marked sensitivity to ionizing radiation (IR), chromosomal instability and predisposition to cancer. The underlying genetic cause of A-T is null mutations in the ATM (A-T mutated) gene. ATM is a nuclear serine/threonine kinase that functions as a master regulator of the cellular responses to double strand breaks (DSBs) in the DNA. Upon activation by DSBs, ATM phosphorylates a plethora of downstream targets, including KAP-1 on […]. KAP-1 phosphorylation occurs shortly in response to DSBs and mediates global chromatin relaxation, which facilitates DSB repair. To screen for small molecules that will compensate for the loss of ATM in cells derived from A-T patients, we monitored KAP-1 phosphorylation as a readout for ATM-like activity using an AlphaLISA assay.
# qHTS Assay Protocol: 1. […] Plates are the read on InCell.
row,Compound,Potency
1,CC(=O)c1c(O)c(C)c(O)c(Cc2c(O)c3c(c(C(=O)/C=C/c4ccccc4)c2O)OC(C)(C)C=C3)c1O,10 µM (active)
